This is part of a sample that, as a whole, favours compounds with a hit. Of some 83,000 tested, about 20% had one in any assay.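 Compound tested at a single concentration for 48 hours in 96-well plates; a percent growth value below 10 was scored as active.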 Unmarked numbers belong to inactive results. Active and inactive are the calls of the source.
System: MDA-MB-468 breast
Assay: NCI-60 one-dose screen, 48 h (100 = growth as untreated, 0 = no growth, -100 = all killed)
Settings: 10 µM unless noted

SMILES	growth
C=C(C)[C@@H]1CC[C@]2(C(=O)N3CCN(C)CC3)CC[C@]3(C)[C@H](CC[C@@H]4[C@@](C)(CCC(=O)O)[C@H](C(=C)C)CC[C@]43C)[C@@H]12	90.1%
Nc1nc2c([nH]1)c1[nH]c3ccccc3c1c1[nH]c3ccccc3c21	-57.2% (active)
OCc1cc(CN2CCCCC2)c(O)c2ncccc12	76.7%
COc1ccccc1/C=C/C(=O)c1ccccc1	21.4%
COc1ccc(-c2nnc(SCC(=O)Nc3ccc(C(=O)/C=C/c4ccccc4)cc3)n2-c2ccccc2)cc1OC	94.8%
CC(C)C1=NOC(=O)C1=Cc1cn(-c2ccco2)nc1-c1ccccc1	54%
Fc1ccc2[nH]cc(-c3nc(-c4c[nH]c5c(Cl)nccc45)cs3)c2c1	9.87% (active)
CCCCCCCCNc1ncnc2c1ncn2Cc1nnc2c3ccccc3c(Cl)nn12	40.6%
O=S(=O)(NCCCNc1nccc(-c2c(-c3cccc(O)c3)nc3occn23)n1)c1ccc(Cl)cc1	105%
COc1ccc(CCN=Cc2ccc(Cl)cc2)cc1OC	117%
CSc1nc2nc3c(nc2c(=O)n1C)C(=O)c1ccccc1C3=O	-58.4% (active)
COc1ccc(/C=N/Nc2cc(=O)[nH]c3ccc(Cl)cc23)cc1	78%
c1ccc(CNc2ncnc3scc(-c4cccs4)c23)nc1	12%
O=C1C(N2CCOCC2)=C(I)C(=O)c2ncccc21	42%
S=C(S)N1CCCC1	111%
CCOC(=O)c1nc(Nc2ccc(NC(=O)Nc3ccc(F)cc3)cc2)c2ccccc2n1	80.3%
N/C(=N\N=C\c1cc2ccccc2[nH]1)N/N=C/c1cc2ccccc2[nH]1	107%
Cc1cc(O)c(C(C)(C)C)cc1Sc1cc(C(C)(C)C)c(O)cc1C	67.2%
CCC1=C[C@@H]2CN(C1)Cc1c([nH]c3ccccc13)[C@@](C(=O)OC)(c1cc3c(cc1OC)N(C)[C@H]1[C@@](O)(C(=O)OC)[C@H](OC(C)=O)[C@]4(CC)[C@@H]5C[C@@H]5CN5CC[C@]31[C@@H]54)C2	-31.7% (active)
[2H]C([2H])([2H])Oc1ccc(/C=C/C(=O)/C=C(/C=C/c2ccc(OC([2H])([2H])[2H])c(OC([2H])([2H])[2H])c2OC([2H])([2H])[2H])OB(F)F)c(OC([2H])([2H])[2H])c1OC([2H])([2H])[2H]	65%
CS(=O)(=O)Nc1ccc(C(=O)NC(C(=O)NO)c2ccc(-c3cccc(F)c3)cc2)cc1 (stereo not given)	95%
CC1(C)N=C(N)N=C(N)N1c1ccc(CCc2ccccc2)c(Cl)c1	-28.3% (active)
CC(C)Cc1ccc(C(C)C(=O)NCc2c[nH]c3ccc(Cl)cc23)cc1 (stereo not given)	80.7%
CCN1C(=O)N(CC)C2C1N=C(SCc1ccc(Cl)cc1)N2/N=C/C=C/c1ccccc1OC (stereo not given)	40.5%
CNC(=O)CCN1CCN(CC/C=C2\c3ccccc3Sc3ccc(Cl)cc32)CC1	72.5%
